# PglD inh = blocks C. jejuni PglD acetyltransferase activity; purified PglD enzyme, DTNB colorimetric CoA detection; inhibition, % at 12.5 µM; hit rate 0.098% among 360,000; in the data active means inhibition above about 16%, passing the limit was not always enough
# PvdQ acylase = blocks Pseudomonas aeruginosa PvdQ acylase activity; purified PvdQ acylase, fluorescence plate reader; inhibition, % at 10 µM; hit rate 0.063% among 340,000; in the data active means inhibition above about 30%, passing the limit was not always enough;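 further: 0% = vehicle neutral wells and 100% = reference inhibitor wells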
# FGF22 binding = binders of recombinant human FGF22 by thermal shift; Q9HCT0; SYPRO orange fluorescence; percent of sucrose octasulfate shift, DMSO zero; activity (Tm shift, normalised), % at 9.99 µM; hit rate 1.5% among 340,000;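 active means mean Tm shift, scaled 0 neutral to 100 positive control, at about 1.3% or above, every replicate too, limit read from the data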
# dFosB activator = mouse delta FosB homodimer activation | P13346 | purified delta FosB, TAMRA-CDK5 oligo fluorescence polarization; percent of positive-control signal above neutral wells | activation, % at 25 µM | hit rate 0.99% among 340,000;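 active means mean activation above about 17%, with every replicate also reaching it, limit read from the data, passing the limit was not always enough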
# CDK5 inh = CDK5/p35 (human) kinase inhibition. inhibition, % at 10 µM. hit rate 0.01% among 330,000. Q00535+Q15078. Recombinant CDK5/p35, ADP-Glo luminescence, 60 min. AID 488839;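 active means highest replicate inhibition of at least 50% and at least 75% of replicates reaching 50%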;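 further: plate controls were DMSO neutral control for no effect and GW8510 at 10 µM for full effect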
# Target sequence (Q00535 whole entry, looked up): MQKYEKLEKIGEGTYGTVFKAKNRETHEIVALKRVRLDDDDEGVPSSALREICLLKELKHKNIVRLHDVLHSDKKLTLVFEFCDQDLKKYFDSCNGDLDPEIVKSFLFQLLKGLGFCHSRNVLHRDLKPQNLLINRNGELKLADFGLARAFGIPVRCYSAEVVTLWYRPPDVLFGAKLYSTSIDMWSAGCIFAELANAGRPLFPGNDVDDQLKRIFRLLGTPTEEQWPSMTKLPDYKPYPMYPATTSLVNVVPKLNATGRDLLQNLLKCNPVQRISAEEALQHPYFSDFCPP
# Target sequence (Q15078 whole entry, looked up): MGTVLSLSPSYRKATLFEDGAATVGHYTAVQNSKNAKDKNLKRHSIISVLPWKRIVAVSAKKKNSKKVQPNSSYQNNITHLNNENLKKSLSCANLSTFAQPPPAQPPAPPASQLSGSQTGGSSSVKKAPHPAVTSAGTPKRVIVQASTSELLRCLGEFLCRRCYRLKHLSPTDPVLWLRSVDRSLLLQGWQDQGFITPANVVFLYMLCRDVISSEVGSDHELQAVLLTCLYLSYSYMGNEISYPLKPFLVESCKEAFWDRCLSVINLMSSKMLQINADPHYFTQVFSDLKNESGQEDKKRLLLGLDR
# SIRT5 block = blocks human SIRT5 desuccinylation of peptide | Q9NXA8 | Purified SirT5, succinyl-peptide AMC, trypsin-coupled fluorescence | inhibition, % at 15 µM | hit rate 1.1% among 330,000 | AID 652115; in the data active means inhibition above about 15%
# Active calls of the source: *; x = no result given. The list is not random: actives were taken first. Their share in the collection is about 2.8%.
SMILES,PglD inh,PvdQ acylase,FGF22 binding,dFosB activator,CDK5 inh,SIRT5 block
COCC(=O)Nc1cc(C(=O)NCCc2ccccc2)ccc1Cl,0,-10,0,-8,-2,x
CCOC(=O)N1CCN(C(=O)c2cc(COc3ccc4ncccc4c3)on2)CC1,-2,9,0,4,0,20*
NC(=O)C[N+]1(CC#CC(O)(c2ccccc2)c2ccccc2)CCCC1,x,7,4.0*,-7,-1,-2
CSc1ncc(S(=O)(=O)c2ccccc2)c(=O)[nH]1,x,-16,0,-1,-4,20*
C[C@@H]1CN([C@H](C)CO)S(=O)(=O)c2ccc(-c3cncnc3)cc2O[C@H]1CN(C)Cc1ccncc1,-2,x,0,x,x,17*
CN(C)CCNC(=O)/C(=C/c1ccc(-c2ccc(Cl)cc2Cl)o1)NC(=O)c1ccccc1,x,-8,x,35*,1,x
COc1cc(/C=N/NC(=O)c2nonc2N)cc(OC)c1OC,0,-2,0,5,2,18*
COc1ccccc1NC(=O)N1CCCCN2[C@H](C1)[C@@H](c1ccc(C#CC3CCCC3)cc1)[C@@H]2CO,-1,x,-1,x,x,16*
CC(=O)OC1CCC2(C)C(CCC3C2CC(=NO)C2(C)C(C(C)OC(C)=O)CCC32)C1 (stereo not drawn),x,-5,0,-20,0,2
C[C@@H]1CN([C@H](C)CO)S(=O)(=O)c2ccc(/C=C/c3ccccc3)cc2O[C@@H]1CN(C)C(=O)NC1CCCC1,45,x,0,x,x,21*
C=CCNC(=O)COC(=O)COc1ccc(Cl)cc1C,5,1,x,-9,-1,17*
COc1ccc(S(=O)(=O)Nc2ccc3c(c2)C(=O)N([C@H](C)CO)C[C@@H](C)[C@@H](CN(C)Cc2ccc4c(c2)OCO4)OCCCC[C@H](C)O3)cc1,0,x,0,x,x,8
N#C[C@@H]1[C@@H](c2ccc(C3=CCCCC3)cc2)[C@@H](CO)N1C(=O)Cc1ccncc1,1,x,0,x,x,-2
C[C@H]1CN([C@@H](C)CO)C(=O)c2cc(C#Cc3cccnc3)cnc2O[C@H]1CN(C)Cc1ccncc1,6,x,0,x,x,x
Cc1ccc(S(=O)(=O)N(C)C[C@H]2OCCCC[C@H](C)Oc3ccc(NC(=O)Cc4ccccc4)cc3C(=O)N([C@@H](C)CO)C[C@H]2C)cc1,-13,x,x,x,x,2
Cc1ccc(O)c(N=Cc2cc(Cc3ccccc3)cc([N+](=O)[O-])c2O)c1,x,-16,43*,-16,-2,-4
O=C(CCCN1C(=O)/C(=C\c2cccs2)SC1=S)Nc1cc([N+](=O)[O-])ccc1O,5,8,0,26*,-1,-2
COc1ccc(/C=N/NC(=O)c2cc(OC)c(OC)c(OC)c2)cc1CN1CCc2cc(OC)c(OC)cc2C1C (stereo not drawn),x,-10,0,-13,0,-4
C/C=C/c1ccc([C@H]2[C@H](CO)N3C(=O)CN(Cc4ccc(C)cc4)C[C@@H]23)cc1,x,x,x,x,x,0
COc1ccc2cc3cc(C(=O)N4CCCCCC4)oc3nc2c1,2,-16,x,-42,0,x
Cc1noc(C)c1S(=O)(=O)Nc1ccc2c(c1)CC(=O)N([C@H](C)CO)C[C@@H](C)[C@H](CN(C)Cc1ccc3c(c1)OCO3)O2,1,x,0,x,x,1
COc1ccc(NC(=O)c2cccnc2N2CCCC2)cc1,8,-2,0,1,-1,19*
C[C@@H](NC(=O)C[C@H]1C[C@H]2c3cc(NC(=O)Nc4ccccc4F)ccc3O[C@H]2[C@H](CO)O1)c1ccccc1,-1,x,0,x,x,0
COc1cccc(/C=N/NC(=O)CNC(=O)/C=C\c2ccccc2)c1O,-3,-11,0,58*,-1,-4
O=S(=O)(Nn1cnnc1)c1ccccc1,-8,4,x,2,0,-4
SMILES,PglD inh,PvdQ acylase,FGF22 binding,dFosB activator,CDK5 inh,SIRT5 block
O=C(O)[C@H]1CCCC[C@H]1C(=O)Nc1ccc(S(=O)(=O)N2CCCCC2)cc1,0,-6,0,-2,-4,-3
CCN(C(=O)CSc1nc2cc(Cl)ccc2c(=O)n1Cc1ccco1)C1CCS(=O)(=O)C1 (stereo not drawn),x,-8,44*,-2,0,0
CNC[C@H]1Oc2c(NC(=O)c3ccc(-c4nccs4)cc3)cccc2C(=O)N([C@H](C)CO)C[C@H]1C,-1,x,0,x,x,28*
Cc1ccc(-c2nn(-c3ccccc3)cc2/C=N/NC(=O)c2ccncc2)o1,x,-4,-1,26*,1,-1
COC(CNC(=O)c1ccc2c(=O)n(Cc3ccc4c(c3)OCO4)c(=S)[nH]c2c1)OC,-5,0,0,3,0,16*
COc1ccc2c3c(n(C)c2c1)[C@@H](CO)N(C(=O)CN(C)C)CC31CN(S(C)(=O)=O)C1,x,x,0,x,x,x
CCN(CC)c1ccc(/C=C(\C#N)C(N)=O)cc1,x,8,43*,-9,1,6
CN(c1cccc(NC(=O)c2ccc(N(C)S(=O)(=O)c3ccccc3)cc2)c1)S(C)(=O)=O,x,-9,0,-7,-1,1

# High-throughput results: PubChem BioAssay, Broad Institute
